These results are taken from ChEMBL document CHEMBL1961873, “Compounds: GSK PKIS; Assays: Nanosyn kinase panel” (2012).

Experiment [1] has as its target RAF proto-oncogene serine/threonine-protein kinase (Homo sapiens) (UniProt P04049). Conditions: at 1 µM.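 Further: values are the mean percent inhibition of CRAF.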
Experiment [2] deals with T1, Interleukin-1 receptor-associated kinase 4 (Homo sapiens) (UniProt Q9NWZ3).
T1 sequence (whole entry): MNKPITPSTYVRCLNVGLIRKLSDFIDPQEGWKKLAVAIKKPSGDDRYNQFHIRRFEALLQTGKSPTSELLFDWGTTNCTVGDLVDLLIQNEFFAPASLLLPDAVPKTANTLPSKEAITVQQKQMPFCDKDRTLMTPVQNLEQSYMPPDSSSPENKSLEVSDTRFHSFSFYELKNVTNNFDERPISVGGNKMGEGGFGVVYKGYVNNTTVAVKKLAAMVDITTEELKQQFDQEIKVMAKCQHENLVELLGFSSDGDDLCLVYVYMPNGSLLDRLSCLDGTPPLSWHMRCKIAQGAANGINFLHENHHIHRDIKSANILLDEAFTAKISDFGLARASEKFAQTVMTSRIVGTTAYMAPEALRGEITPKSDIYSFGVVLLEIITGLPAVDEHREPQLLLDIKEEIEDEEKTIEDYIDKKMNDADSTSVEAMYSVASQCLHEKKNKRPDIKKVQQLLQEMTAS
Conditions: at 0.1 µM.

The target of experiment [3] is T1, Interleukin-1 receptor-associated kinase 4 (Homo sapiens). Conditions: at 1 µM.
Experiment [4] addresses Leucine-rich repeat serine/threonine-protein kinase 2 (Homo sapiens) (UniProt Q5S007). Conditions: at 0.1 µM.
The target is the same in experiment [5]. Particulars: at 1 µM.
Experiment [6] has as its system Leucine-rich repeat serine/threonine-protein kinase 2 (Homo sapiens), Q5S007 [G2019S]. Particulars: at 0.1 µM.
For experiment [7] the test system is unchanged. Particulars: at 1 µM.

Sequence of Leucine-rich repeat serine/threonine-protein kinase 2 (Homo sapiens) (Q5S007 whole entry): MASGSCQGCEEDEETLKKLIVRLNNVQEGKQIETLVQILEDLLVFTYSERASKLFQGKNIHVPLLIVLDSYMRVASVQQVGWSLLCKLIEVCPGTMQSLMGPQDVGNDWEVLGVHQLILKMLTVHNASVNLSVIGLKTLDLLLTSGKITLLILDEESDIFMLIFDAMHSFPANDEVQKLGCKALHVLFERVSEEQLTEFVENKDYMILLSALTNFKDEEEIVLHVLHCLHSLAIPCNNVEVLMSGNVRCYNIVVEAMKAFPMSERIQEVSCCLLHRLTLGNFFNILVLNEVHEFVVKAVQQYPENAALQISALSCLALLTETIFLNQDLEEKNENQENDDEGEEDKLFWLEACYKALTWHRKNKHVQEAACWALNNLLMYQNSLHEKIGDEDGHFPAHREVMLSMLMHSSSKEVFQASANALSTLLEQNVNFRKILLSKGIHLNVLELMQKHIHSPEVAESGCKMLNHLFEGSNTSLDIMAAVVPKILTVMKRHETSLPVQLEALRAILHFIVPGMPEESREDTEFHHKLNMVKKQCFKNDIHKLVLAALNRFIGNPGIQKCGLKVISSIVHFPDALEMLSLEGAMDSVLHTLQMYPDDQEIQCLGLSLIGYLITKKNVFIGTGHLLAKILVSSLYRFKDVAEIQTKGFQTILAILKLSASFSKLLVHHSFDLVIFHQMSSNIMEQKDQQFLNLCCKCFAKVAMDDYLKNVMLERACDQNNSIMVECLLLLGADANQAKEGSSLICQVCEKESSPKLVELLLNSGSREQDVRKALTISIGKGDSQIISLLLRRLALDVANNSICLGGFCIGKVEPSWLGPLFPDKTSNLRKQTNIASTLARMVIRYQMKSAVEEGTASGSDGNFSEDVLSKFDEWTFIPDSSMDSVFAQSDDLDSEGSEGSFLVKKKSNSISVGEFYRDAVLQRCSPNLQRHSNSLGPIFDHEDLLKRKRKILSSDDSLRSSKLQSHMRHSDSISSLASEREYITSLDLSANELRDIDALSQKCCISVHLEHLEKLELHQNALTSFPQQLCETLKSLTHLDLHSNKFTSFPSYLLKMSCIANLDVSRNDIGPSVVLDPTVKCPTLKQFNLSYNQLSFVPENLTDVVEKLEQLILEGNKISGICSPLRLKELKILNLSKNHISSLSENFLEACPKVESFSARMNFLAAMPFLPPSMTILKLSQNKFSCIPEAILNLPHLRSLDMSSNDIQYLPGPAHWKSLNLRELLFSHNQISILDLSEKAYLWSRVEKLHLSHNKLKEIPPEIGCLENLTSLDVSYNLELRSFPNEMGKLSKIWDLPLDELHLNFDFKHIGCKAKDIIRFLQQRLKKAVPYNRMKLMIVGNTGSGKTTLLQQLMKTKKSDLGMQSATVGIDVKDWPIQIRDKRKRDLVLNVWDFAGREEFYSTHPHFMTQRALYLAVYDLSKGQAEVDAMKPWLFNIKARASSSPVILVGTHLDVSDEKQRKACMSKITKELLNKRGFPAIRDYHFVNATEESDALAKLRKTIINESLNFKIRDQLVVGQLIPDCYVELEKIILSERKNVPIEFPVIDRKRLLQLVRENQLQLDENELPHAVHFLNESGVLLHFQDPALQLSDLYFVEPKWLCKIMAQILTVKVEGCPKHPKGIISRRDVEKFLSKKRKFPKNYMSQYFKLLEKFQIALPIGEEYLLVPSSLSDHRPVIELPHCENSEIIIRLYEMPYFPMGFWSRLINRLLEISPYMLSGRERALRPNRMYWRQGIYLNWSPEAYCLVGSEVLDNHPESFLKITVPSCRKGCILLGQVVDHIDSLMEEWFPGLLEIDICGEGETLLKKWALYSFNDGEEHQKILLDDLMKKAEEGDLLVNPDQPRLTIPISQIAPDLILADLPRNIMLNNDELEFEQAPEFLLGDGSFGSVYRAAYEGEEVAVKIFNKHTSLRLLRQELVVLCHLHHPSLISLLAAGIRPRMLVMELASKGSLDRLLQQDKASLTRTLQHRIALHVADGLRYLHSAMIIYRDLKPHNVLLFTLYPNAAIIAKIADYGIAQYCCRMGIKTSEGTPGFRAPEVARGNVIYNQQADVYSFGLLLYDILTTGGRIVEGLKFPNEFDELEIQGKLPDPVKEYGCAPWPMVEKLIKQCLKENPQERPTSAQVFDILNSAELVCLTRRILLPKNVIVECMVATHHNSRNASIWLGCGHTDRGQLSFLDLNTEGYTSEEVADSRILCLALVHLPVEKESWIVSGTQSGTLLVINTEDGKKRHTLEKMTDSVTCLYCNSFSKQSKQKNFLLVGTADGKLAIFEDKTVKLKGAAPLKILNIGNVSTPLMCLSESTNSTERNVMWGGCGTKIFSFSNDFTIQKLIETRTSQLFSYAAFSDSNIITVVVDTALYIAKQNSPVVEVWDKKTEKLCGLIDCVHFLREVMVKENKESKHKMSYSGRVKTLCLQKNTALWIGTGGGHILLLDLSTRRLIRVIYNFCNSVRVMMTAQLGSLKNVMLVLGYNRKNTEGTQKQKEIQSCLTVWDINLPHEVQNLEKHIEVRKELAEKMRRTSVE
Sequence of Leucine-rich repeat serine/threonine-protein kinase 2 (Homo sapiens), Q5S007 [G2019S] (Q5S007 whole entry G2019S): as the sequence (Q5S007 whole entry) above, with G2019S counted along it
Sequence of RAF proto-oncogene serine/threonine-protein kinase (Homo sapiens) (P04049 whole entry): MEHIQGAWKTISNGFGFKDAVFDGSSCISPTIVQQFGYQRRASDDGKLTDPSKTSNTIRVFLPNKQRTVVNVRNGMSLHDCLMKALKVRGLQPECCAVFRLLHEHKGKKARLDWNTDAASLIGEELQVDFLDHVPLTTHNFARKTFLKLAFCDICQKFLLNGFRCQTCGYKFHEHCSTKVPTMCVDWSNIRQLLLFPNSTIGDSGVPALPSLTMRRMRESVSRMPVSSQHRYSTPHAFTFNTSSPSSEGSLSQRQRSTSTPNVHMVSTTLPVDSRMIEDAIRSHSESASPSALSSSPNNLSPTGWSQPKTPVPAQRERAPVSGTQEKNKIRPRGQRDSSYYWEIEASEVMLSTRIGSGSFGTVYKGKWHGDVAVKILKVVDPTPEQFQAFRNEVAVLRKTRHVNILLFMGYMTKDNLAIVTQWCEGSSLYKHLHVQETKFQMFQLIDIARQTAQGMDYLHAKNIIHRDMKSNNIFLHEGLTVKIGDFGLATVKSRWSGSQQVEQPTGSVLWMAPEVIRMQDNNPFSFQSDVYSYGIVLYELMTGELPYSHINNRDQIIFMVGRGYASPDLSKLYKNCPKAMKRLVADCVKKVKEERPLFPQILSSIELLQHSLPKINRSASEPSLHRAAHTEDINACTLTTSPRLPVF

For the compound `C/C(Nc1ccc(S(N)(=O)=O)cc1)=C1/C(=O)Nc2ccccc21`, the inhibition – broadly, the change of the read-out against control, counted positive when it falls – in experiment [1] was -3.52%; in experiment [2], 2.06%; in experiment [3], 0.3%; in experiment [4] it was 3.27%; in experiment [5], 18.4%; in experiment [6], 11.4%. Also, the inhibition in experiment [7] is 47.1%.

Take `NCc1ccc(-n2c(-c3nonc3N)nc3cnccc32)cc1`: the inhibition was 3.91% in experiment [1]; -0.81% in experiment [2]; 2.35% in experiment [3]; 17.2% in experiment [4]; 53.5% in experiment [5]; 22% in experiment [6]. Besides, the inhibition in experiment [7] came to 54.1%.

`c1ccc(-c2n[nH]cc2-c2ccnc(-c3ccc(OCCN4CCOCC4)cc3)c2)nc1`: the inhibition in experiment [1] came to 0.21%; in experiment [2], 2.23%; in experiment [3], 0.43%; in experiment [4] it was 11%; in experiment [5], 8.18%; in experiment [6], 6.06%. Also, the inhibition in experiment [7] was found to be 13.7%.

For `COC(=O)Nc1nc2ccc(Sc3ccc(NC(=O)Nc4cc(C(F)(F)F)ccc4F)cc3)cc2[nH]1`, the inhibition is 50% in experiment [1]; -0.12% in experiment [2]; 0.72% in experiment [3]; 0.83% in experiment [4]; 9.98% in experiment [5]; 0.3% in experiment [6]. Moreover, the inhibition in experiment [7] came out at 4.85%.

Turning to `O=C(Nc1n[nH]c2cc(-c3cc(F)ccc3F)ccc12)C1CC1`, the inhibition in experiment [1] was -0.98%; in experiment [2], 2.21%; in experiment [3], 1.18%; in experiment [4], 2.33%; in experiment [5], 3.26%; in experiment [6], 1.81%. Further, in experiment [7], the inhibition came out at 6.24%.

Take `Fc1ccc(-c2ncn(C3CCNCC3)c2-c2ccnc(Oc3ccc4c(c3)OCO4)n2)cc1`: the inhibition was -0.17% in experiment [1]; 2.54% in experiment [2]; 2.7% in experiment [3]; 5.57% in experiment [4]; 11.2% in experiment [5]; 6.45% in experiment [6]. In experiment [7], the inhibition worked out at 10.9%.

In the case of `O=C(Nc1n[nH]c2cc(-c3ccccc3)ccc12)C1CC1`, the inhibition is 1.41% in experiment [1]; 2.36% in experiment [2]; 2.04% in experiment [3]; 2.57% in experiment [4]; 6.05% in experiment [5]; 3.85% in experiment [6]. In experiment [7], the inhibition stood at 7.95%.

For `NC(=O)c1cc(-c2ccncc2)cc(-c2ccccc2)c1N`, the inhibition in experiment [1] was -6.49%; in experiment [2] it was 2.85%; in experiment [3], 2.52%; in experiment [4] it was 3.59%; in experiment [5] it was 8.2%; in experiment [6] it was 4.3%. The inhibition in experiment [7] worked out at 12.3%.

As for `COc1cc(Nc2ncc3c(C)nc(-c4cccc(C(F)(F)F)c4)n3n2)cc(OC)c1OC`, the inhibition in experiment [1] was -2.3%; in experiment [2], -2.83%; in experiment [3] it was 1.37%; in experiment [4] it was 8.04%; in experiment [5], 17.4%; in experiment [6], 11.1%. The inhibition in experiment [7] stood at 39.6%.

For `O=C(Nc1n[nH]c2nc(-c3ccco3)ccc12)C1CC1`, the inhibition in experiment [1] was 0.48%; in experiment [2] it was -2.9%; in experiment [3], 0.56%; in experiment [4] it was 3.59%; in experiment [5], 7.47%; in experiment [6], 2.37%. Besides, in experiment [7], the inhibition worked out at 8.01%.

As to `O=C(NCC1CC1)c1ccc(-c2cccc(C(=O)NC3CC3)c2)cc1`, the inhibition is 7.69% in experiment [1]; -3.46% in experiment [2]; 0.85% in experiment [3]; 3.26% in experiment [4]; 6.31% in experiment [5]; 1.46% in experiment [6]. Besides, the inhibition in experiment [7] is 5.03%.

As for `NS(=O)(=O)c1ccc(N/N=C2\C(=O)Nc3ccc(C(=O)NCCCn4ccnc4)cc32)cc1`, the inhibition in experiment [1] turned out to be 17.5%; in experiment [2] it was 3.89%; in experiment [3], 1.67%; in experiment [4] it was 7.05%; in experiment [5], 18.7%; in experiment [6], 11.1%. Moreover, the inhibition in experiment [7] amounted to 38.8%.

`NC(=O)c1cc(-c2ccc(F)cc2)cc(-c2ccncc2)c1N`: the inhibition was 8.69% in experiment [1]; 2.99% in experiment [2]; 1.61% in experiment [3]; 0.64% in experiment [4]; 0.67% in experiment [5]; 0.41% in experiment [6]. For the same compound, the inhibition in experiment [7] worked out at 0.77%.

Turning to `Clc1ccc(CNc2nccc(-c3cnn4ncccc34)n2)cc1`, the inhibition in experiment [1] is -1.19%; in experiment [2], -1.73%; in experiment [3], 2.1%; in experiment [4], 1.21%; in experiment [5], 14%; in experiment [6], 1.24%. In experiment [7], the inhibition came out at 13%.

As for `COc1cc2ncn(-c3cc(OCc4ccccc4C(F)(F)F)c(C(C)=O)s3)c2cc1OC`, the inhibition in experiment [1] is -1.56%; in experiment [2] it was 0.98%; in experiment [3], 1.4%; in experiment [4], 3.23%; in experiment [5] it was 6.15%; in experiment [6], 3.58%. Further, the inhibition in experiment [7] stood at 6.68%.

Regarding `Fc1ccc(-c2nc3n(c2-c2ccncc2)CCS3)cc1`, the inhibition in experiment [1] is -0.15%; in experiment [2], 3.38%; in experiment [3], 2.37%; in experiment [4], -3.58%; in experiment [5], -3.17%; in experiment [6], -0.21%. Also, in experiment [7], the inhibition is -0.63%.

With `COc1cc(C)c(N(C)C(=O)CN(C)C)cc1Nc1nc(Nc2cccc(F)c2C(N)=O)c2cc[nH]c2n1`, the inhibition in experiment [1] was -0.93%; in experiment [2], -1.54%; in experiment [3] it was 1.55%; in experiment [4], 20.4%; in experiment [5], 18.8%; in experiment [6], 45.5%. The inhibition in experiment [7] came to 57.7%.
